From PubChem BioAssay
Activity calls are given as the source filed them.

Columns and labels:
[1] = anti-His antibody binders, primary screen, artefact control for SMM control protein annotation, biochemical, small-molecule microarray, 635 nm fluorescence (AID 1128); conditions: anti-His Alexa647 antibody binding, higher = more signal;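 also: score merges feature fluorescence with signal-to-noise for each printed compound spot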
[2] = tested on: Human papillomavirus type 1a E7 protein (residues 1-88); assay: HPV1a E7 small-molecule binders, primary screen, biochemical, small-molecule microarray, residues 1-88, 635 nm (AID 1129); conditions: small-molecule microarray binding, fluorescence 635 nm; higher = more signal
[3] = target: Focal adhesion kinase 1 (Homo sapiens) (UniProt Q05397); assay: small-molecule microarray binders of FAK, primary screen, biochemical, 635/667 nm fluorescence, BSA, DTT (AID 1130); conditions: PTK2 binding, 635 nm fluorescence, higher = more signal;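 also: composite of spot emission at 667 nm and signal to noise over triplicate slides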
[4] = tested on: Fibrinogen (Alexa647-labelled); assay: fibrinogen binders on compound microarrays, profiling panel, artefact control for SMM control-protein annotation, biochemical, small-molecule microarray, 635/667 nm fluorescence (AID 1131); conditions: fibrinogen-A647 binding fluorescence, higher = more signal;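 also: z-score merges 667 nm fluorescence with per-spot signal-to-noise over triplicate slides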
[5] = target: Follistatin (Homo sapiens) (UniProt P19883); assay: follistatin binders on small-molecule microarrays, primary screen, biochemical, small-molecule microarray, 635/667 nm fluorescence (AID 1132); conditions: FST binding, 635 nm fluorescence, higher = more signal
[6] = target: Fibroblast growth factor 2 (Homo sapiens) (UniProt P09038); assay: FGF2 binders on small-molecule microarrays, primary screen, biochemical, small-molecule microarray, 635/667 nm fluorescence (AID 1133); conditions: small-molecule microarray binding, FGF2, fluorescence 635/667; higher = more signal
[7] = mitochondrial membrane potential change in A549 cells, profiling panel, cell-based, JC-1 fluorescence, basal, 24 h, 100 nL (AID 1138); conditions: higher = more signal;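 also: A549 lung adenocarcinoma cells under basal conditions with no added stimulus; test concentration not given here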
Lefty1 = Lefty1 binders on small-molecule microarrays, primary screen, biochemical, small-molecule microarray, 635/667 nm fluorescence (AID 1139); conditions: small-molecule microarray binding, fluorescence 635/667; higher = more signal
[8] = tested on: wheat germ agglutinin (Triticum aestivum), Alexa647-labelled; assay: wheat germ agglutinin binders on compound microarrays, profiling panel, artefact control for SMM control-protein annotation, biochemical, small-molecule microarray, 635/667 nm fluorescence (AID 1140); conditions: WGA-A647 binding, 635 nm fluorescence, higher = more signal;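 also: score merges 667 nm feature emission with signal to noise over triplicate slides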
[9] = target: Luciferin 4-monooxygenase (Photinus pyralis) (UniProt P08659); assay: firefly luciferase enzyme inhibitors, primary screen, biochemical, luminescence, purified enzyme, 2006 set (AID 1141); conditions: SteadyGlo luminescence, 30 min, higher = more signal, called active from +8 up or from −8 down;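 also: cell-free assay with purified firefly luciferase at 100 ng per well in PBS; test concentration not given here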
Sequence of Luciferin 4-monooxygenase (Photinus pyralis) (P08659 whole entry, looked up): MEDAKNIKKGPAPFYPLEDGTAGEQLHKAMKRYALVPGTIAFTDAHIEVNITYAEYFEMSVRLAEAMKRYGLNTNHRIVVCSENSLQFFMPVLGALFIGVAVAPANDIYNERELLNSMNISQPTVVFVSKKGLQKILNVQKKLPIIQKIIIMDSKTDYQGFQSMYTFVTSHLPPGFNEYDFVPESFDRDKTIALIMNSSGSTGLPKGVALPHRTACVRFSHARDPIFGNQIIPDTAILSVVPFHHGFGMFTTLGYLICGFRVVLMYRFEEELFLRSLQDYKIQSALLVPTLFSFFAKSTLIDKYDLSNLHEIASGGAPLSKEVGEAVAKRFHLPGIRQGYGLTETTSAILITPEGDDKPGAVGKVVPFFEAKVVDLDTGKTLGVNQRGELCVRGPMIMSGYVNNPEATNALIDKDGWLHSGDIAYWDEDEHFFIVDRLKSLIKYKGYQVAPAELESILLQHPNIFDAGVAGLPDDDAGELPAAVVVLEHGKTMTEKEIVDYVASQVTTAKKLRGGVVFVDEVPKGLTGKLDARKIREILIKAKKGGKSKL

Sequence of Follistatin (Homo sapiens) (P19883 whole entry, looked up): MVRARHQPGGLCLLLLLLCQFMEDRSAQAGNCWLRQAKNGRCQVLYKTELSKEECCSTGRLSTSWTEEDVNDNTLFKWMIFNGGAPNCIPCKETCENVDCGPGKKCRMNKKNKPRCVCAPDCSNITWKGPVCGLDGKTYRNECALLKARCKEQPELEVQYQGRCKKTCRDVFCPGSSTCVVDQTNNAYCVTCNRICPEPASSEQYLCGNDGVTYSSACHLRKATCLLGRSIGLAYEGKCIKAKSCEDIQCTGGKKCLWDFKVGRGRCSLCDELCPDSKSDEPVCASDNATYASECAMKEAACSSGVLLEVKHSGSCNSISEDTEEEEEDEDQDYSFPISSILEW
Sequence of Focal adhesion kinase 1 (Homo sapiens) (Q05397 whole entry, looked up): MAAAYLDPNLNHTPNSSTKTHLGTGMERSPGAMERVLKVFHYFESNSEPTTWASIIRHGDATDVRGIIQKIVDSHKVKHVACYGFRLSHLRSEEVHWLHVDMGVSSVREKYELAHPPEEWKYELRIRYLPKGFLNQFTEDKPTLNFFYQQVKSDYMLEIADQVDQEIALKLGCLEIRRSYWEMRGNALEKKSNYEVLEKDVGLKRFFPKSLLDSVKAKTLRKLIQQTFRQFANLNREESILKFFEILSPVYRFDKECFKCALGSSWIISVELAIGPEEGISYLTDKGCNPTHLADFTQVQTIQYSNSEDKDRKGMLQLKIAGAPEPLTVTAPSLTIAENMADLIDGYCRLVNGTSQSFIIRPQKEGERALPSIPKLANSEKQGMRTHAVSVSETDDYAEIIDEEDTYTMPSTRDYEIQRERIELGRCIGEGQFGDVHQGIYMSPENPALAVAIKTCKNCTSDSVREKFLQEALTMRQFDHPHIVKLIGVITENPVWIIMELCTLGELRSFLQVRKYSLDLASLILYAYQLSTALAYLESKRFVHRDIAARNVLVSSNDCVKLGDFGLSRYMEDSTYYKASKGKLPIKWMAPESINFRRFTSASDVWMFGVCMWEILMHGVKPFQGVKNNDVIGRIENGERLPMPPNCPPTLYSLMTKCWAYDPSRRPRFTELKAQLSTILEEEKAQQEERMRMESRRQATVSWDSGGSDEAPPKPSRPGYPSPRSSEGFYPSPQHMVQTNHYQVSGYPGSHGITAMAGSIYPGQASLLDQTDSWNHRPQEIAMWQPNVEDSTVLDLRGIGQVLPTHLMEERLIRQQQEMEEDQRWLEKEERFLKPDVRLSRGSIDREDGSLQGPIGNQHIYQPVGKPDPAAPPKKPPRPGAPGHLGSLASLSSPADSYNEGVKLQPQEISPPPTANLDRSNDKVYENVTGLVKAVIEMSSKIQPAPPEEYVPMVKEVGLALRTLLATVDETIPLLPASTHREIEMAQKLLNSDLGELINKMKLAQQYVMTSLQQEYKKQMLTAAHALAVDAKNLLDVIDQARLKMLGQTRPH
Sequence of Fibroblast growth factor 2 (Homo sapiens) (P09038 whole entry, looked up): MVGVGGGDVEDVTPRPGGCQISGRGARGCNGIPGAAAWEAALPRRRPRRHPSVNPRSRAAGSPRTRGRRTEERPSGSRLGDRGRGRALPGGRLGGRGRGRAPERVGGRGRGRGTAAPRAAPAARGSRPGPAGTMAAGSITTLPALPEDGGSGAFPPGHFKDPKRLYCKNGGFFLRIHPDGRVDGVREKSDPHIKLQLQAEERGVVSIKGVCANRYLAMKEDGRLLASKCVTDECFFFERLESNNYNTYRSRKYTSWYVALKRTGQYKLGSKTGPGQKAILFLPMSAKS

Row | Structure (SMILES) | composite z-score [1] | composite z-score [2] | composite z-score [3] | composite z-score [4] | composite z-score [5] | composite z-score [6] | z-score [7] | composite z-score (Lefty1) | composite z-score [8] | z-score [9]
1 | COc1ccc(NN2C(C(O)c3ccc([N+](=O)[O-])cc3)C=CC3C(=O)N(C4CCCCC4)C(=O)C32)cc1 (stereo not given) | 0.525 | 0.918 | 0.201 | 0.93 | 0.737 | -0.532 | 0.732 | 0.0274 | 1.13 | 0.939 (inactive)
2 | COc1ccc(C(=O)Nc2ccc(CN3C(=O)[C@@]4(O[C@@H](CCn5cc([C@H](O)c6ccccc6)nn5)[C@H]([Si](C)(C)c5ccc(OC)cc5)[C@H]4C)c4ccccc43)cc2)cc1 | 0.848 | -0.024 | -0.103 | 0.579 | 0.836 | -0.019 | 1.83 | 0.526 | 0.376 | -0.753 (inactive)
3 | COCCOC(=O)N1C(=O)[C@@]2(c3cc(C#CC4=CCCCC4)ccc31)[C@H](c1ccc(O)cc1)N1[C@H](c3ccccc3)[C@H](c3ccccc3)OC(=O)[C@H]1[C@@H]2C(N)=O | 0.711 | 1.08 | 0.334 | 0.644 | 1.32 | 1.57 | -0.858 | 1.23 | 0.766 | -1.37 (inactive)
4 | NCCCCCNC(=O)[C@@H]1C[C@@H]2C(=O)N[C@@H](Cc3ccccc3)C(=O)N2[C@@H]1c1cccc(OCCO)c1 | 1.63 | -0.074 | 0.123 | 0.968 | 0.574 | 0.635 | -0.505 | 0.325 | 1.12 | -0.435 (inactive)
5 | COc1cc2c(cc1OC)CN(C(=O)[C@H]1[C@@H]3C(=O)O[C@@H](c4ccccc4)[C@@H](c4ccccc4)N3[C@@H](c3ccc(O)cc3)[C@]13C(=O)Nc1ccc(C#CCNC(N)=O)cc13)CC2 | -0.327 | -0.0403 | 0.0099 | -0.231 | 1.29 | 0.967 | -0.73 | 0.669 | 0.344 | 0.8 (inactive)
6 | COC(=O)[C@@]1(Cc2ccc(F)cc2)[C@H]2c3cc(C(=O)N(C)C)n(CC4CC4)c3C[C@H]2CN1C(=O)c1ccccc1 | 1.54 | 1.21 | -0.0938 | 0.94 | 0.581 | -0.272 | 0.524 | -0.12 | 1.08 | 0.184 (inactive)
7 | O=C1[C@H]2C=C(Br)[C@H](C[C@@H]2c2ccccc2)[C@@]12CO2 | 0.828 | 0.253 | 0.004 | -0.0786 | 1.14 | 0.402 | -0.0698 | 0.785 | -0.21 | 0.266 (inactive)
8 | [N-]=[N+]=Nc1ccccc1[C@H]1OC(c2ccc(OCCCO)cc2)=N[C@@]1(Cc1ccccc1)C(=O)O | 0.864 | 1.25 | 0.345 | 1.04 | 1.17 | 0.284 | 0.384 | 0.708 | 0.611 | -9.33 (active)
9 | O=C1NC(=O)C2C1C=CC(C(O)c1cccc3ccccc13)N2Nc1ccccn1 (stereo not given) | 1.97 | 0.158 | 0.132 | -0.207 | 0.169 | 0.11 | 1.55 | -0.34 | 0.0591 | 0.135 (inactive)
10 | CC(C)C[C@@H]1NC(=O)[C@@H]2C[C@H](C(=O)NCCCCCN)[C@H](c3cccc(OCCO)c3)N2C1=O | 1.19 | 1.04 | 1.13 | 0.93 | 0.555 | 0.591 | 1.18 | 0.288 | 1.13 | -1.21 (inactive)
11 | COC(=O)c1c(CC[C@@H](CO)NC(=O)N2CCC[C@H]2Cn2cc(-c3ccccn3)nn2)oc(C(C)=O)c1C(=O)OC | 0.0014 | 0.282 | 0.16 | -0.975 | -0.0633 | 0.123 | -0.53 | 0.427 | 0.0776 | 0.793 (inactive)
12 | COc1ccc(C(O)C2C=CC3C(=O)N(c4ccccc4)C(=O)C3N2Nc2ccc(C(C)C)cc2)cc1OCc1ccccc1 (stereo not given) | 0.893 | 1.17 | -0.149 | 0.973 | 1.22 | 0.254 | -0.182 | 0.094 | 1.22 | -1.96 (inactive)
13 | O=C1c2ccccc2[C@@]2(Cc3ccccc3N(CC(F)(F)F)C2=O)[C@H](c2ccc(CO)cc2)N1Cc1ccccc1Cl | 0.181 | -0.265 | -0.121 | -0.134 | 1.12 | 0.652 | -0.000595 | 0.667 | -0.518 | -0.496 (inactive)
14 | C=CC[C@]12N=C(c3ccc(OCCCO)cc3)O[C@H]1c1ccccc1N(Cc1ccccc1)C2=O | 1.74 | 0.998 | 0.804 | -0.0608 | 1.29 | 1.34 | -1.21 | -0.0331 | 0.442 | -4.07 (inactive)
15 | COc1ccc(CCNC(=O)[C@@H]2c3ccccc3C(=O)N(C3Cc4ccccc4C3)[C@H]2c2ccc(CO)cc2)cc1 | 1.12 | 0.655 | 1.02 | 0.92 | 0.25 | 0.0201 | 0.997 | -0.0376 | 0.645 | 0.672 (inactive)
16 | CC(C)C[C@H]1NC(=O)[C@@]23C(=O)N[C@@H](Cc4ccccc4)C2[C@H](C)[C@@]2(C)O[C@H]2C3/C=C/C/C=C\CNC(=O)[C@H](Cc2ccccc2)NC1=O (stereo not given in full) | 0.218 | 0.45 | -0.291 | 0.183 | 1.01 | 0.717 | 0.156 | 1.24 | -0.204 | -3.01 (inactive)
17 | COc1ccc([Si](C)(C)[C@H]2[C@H](CCO)O[C@@]3(C(=O)N(Cc4ccc(N5C(=O)COc6ccccc65)cc4)c4ccccc43)[C@@H]2C)cc1 | 1.04 | 0.0091 | -0.187 | 0.27 | -0.566 | -0.684 | 0.272 | -0.072 | 0.484 | 0.0706 (inactive)
18 | COCCOC(=O)N1C(=O)[C@@]2(c3cc(C#CCCO)ccc31)[C@H](c1ccc(OCCO)cc1)N1[C@H](c3ccccc3)[C@H](c3ccccc3)OC(=O)[C@H]1[C@@H]2C(=O)N1CCN(c2ncccn2)CC1 | 1.05 | 1.18 | 0.307 | 0.756 | 1.3 | 1.32 | -1.04 | 1.37 | 0.624 | -0.836 (inactive)
19 | CC(=O)N1Cc2ccccc2C[C@@]2(COC(c3ccc(OCCCO)cc3)=N2)C1=O | 1.93 | 1.18 | 0.994 | 0.842 | 1.26 | 0.701 | -0.956 | 0.0786 | 1.29 | -2.19 (inactive)
20 | O=C1O[C@H](c2ccccc2)[C@H](c2ccccc2)N2[C@H]1[C@@H](C(=O)N1CCN(c3ncccn3)CC1)[C@]1(C(=O)Nc3ccc(C#CC4=CCCCC4)cc31)[C@H]2c1ccc(O)cc1 | 0.896 | 1.21 | 0.0908 | 0.756 | 0.792 | 0.357 | -0.48 | 0.497 | 0.605 | -0.0055 (inactive)
21 | O=C1[C@H]2C=C(Br)[C@H](C[C@@H]2OCCCCO)[C@@]12CO2 | -0.0684 | -0.123 | -0.14 | -0.0973 | 0.324 | 0.108 | 0.137 | 0.17 | 0.0889 | 0.469 (inactive)
22 | COc1ccc(C(O)C2C=CC3C(=O)N(c4ccccc4)C(=O)C3N2Nc2ccccc2F)cc1OCc1ccccc1 (stereo not given) | 0.981 | 1.22 | 1.37 | 0.991 | 0.634 | -0.179 | 0.383 | -0.454 | 1.18 | -0.237 (inactive)
23 | O=C1C2C=CC(C(O)C3CCCCC3)N(Nc3ccc([N+](=O)[O-])cc3)C2C(=O)N1c1ccccc1 (stereo not given) | 3.32 | 1.21 | 0.539 | 0.959 | -0.647 | -1.58 | -1.72 | -0.153 | 0.823 | 0.618 (inactive)
24 | O=C(C1N=C(c2ccc(OCCCO)cc2)N(c2ccccc2)O1)N1CCOCC1 (stereo not given) | 0.548 | 1.2 | 0.497 | 0.966 | 1.22 | 0.667 | 0.211 | 0.842 | 0.388 | -12 (active)
25 | COC(=O)[C@@]1(Cc2ccc(F)cc2)[C@H]2c3cc(C(=O)N(C)C)n(Cc4nc5ccccc5[nH]4)c3C[C@H]2CN1C(=O)c1ccccc1 | 1.11 | 1.28 | 0.187 | 0.843 | 0.526 | -0.634 | -0.0117 | -0.0816 | 0.488 | -0.625 (inactive)
26 | O=C(NCC(F)(F)F)[C@@H]1c2ccccc2C(=O)N(C2CCCCC2)[C@H]1c1ccc(CO)cc1 | -0.216 | 0.402 | -0.013 | 0.403 | 0.173 | -0.179 | 0.221 | -0.63 | 0.807 | -0.128 (inactive)
27 | CCCC=C(CCC)[C@@H](NC(=O)Oc1ccc(F)cc1)c1ccc(C(=O)OC)cc1 | 0.421 | 1.15 | 0.401 | 0.906 | 0.746 | -0.161 | 2.89 | -0.186 | 1.09 | 0.516 (inactive)
28 | O=C(NCc1ccccc1)[C@@H]1c2ccccc2C(=O)N(CC23CC4CC(CC(C4)C2)C3)[C@H]1c1ccc(CO)cc1 | 0.153 | 1.19 | 0.0304 | 0.937 | 1.17 | 1.43 | 0.705 | 0.884 | 0.31 | -0.715 (inactive)
29 | CCOC(=O)C[C@H]1[C@H](OC(=O)c2cc3ccccc3oc2=O)[C@@H](NC(=O)C2CCCCC2)c2cc(OCCCO)ccc2N1C(=O)c1ccccc1 | 0.127 | 0.942 | 0.711 | 0.799 | 0.786 | 1.48 | -0.353 | 0.558 | 0.667 | -0.196 (inactive)
30 | COCCOC(=O)N1C(=O)[C@@]2(c3cc(C#CC4=CCCCC4)ccc31)[C@H](C(=O)Nc1nc3ccccc3s1)[C@H]1C(=O)O[C@H](c3ccccc3)[C@H](c3ccccc3)N1[C@@H]2c1ccc(OCCO)cc1 | 0.424 | 1.07 | 0.147 | 0.192 | 1.18 | 0.898 | -1.99 | 0.726 | 0.253 | -5.3 (inactive)
